TWEAK Fn14 block = inhibitors of TWEAK-Fn14 interaction signaling | inhibition, % at 10 µM | TWEAK-stimulated Fn14 reporter cells, luciferase luminescence, 8 h | 360,000 tested, 2% active; in the data active = inhibition above about 50%
LMP1 NFkB inh = inhibitors of Epstein-Barr LMP1-induced NF-kappaB reporter | inhibition, % at 12.5 µM | 350,000 tested, 0.69% active | LMP1-induced NF-kappaB luciferase reporter cells, luminescence; in the data active = inhibition above about 41%; inconclusive = no clear call, values can overlap the other calls
TROY NFkB inh = inhibitors of TROY-dependent NF-kB signaling; 360,000 tested, 0.98% active; Q293 LMP1-TROYcd NF-kB luciferase reporter, 4 h; AID 1347056; inhibition, % at 10 µM;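 active = compounds whose plate-normalised and pattern-corrected inhibition of the luciferase reporter signal at the single screening dose is 50% or more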
EWS-Fli block = EWS/Fli transcriptional activity inhibition | A673 NR0B1-luciferase reporter, viability-normalised | inhibition, % at 12.6 µM | 350,000 tested, 0.67% active | AID 651661;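 active = mean inhibition of at least 50% after viability correction, with every replicate also passing that limit; inconclusive = mean reaches 50% but only one of two replicates passes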;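 also: firefly luciferase signal divided by Alamar Blue viability fluorescence both relative to DMSO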
LGR2 inh = blocks bursicon-induced cAMP signaling via Drosophila LGR2 | HEK293 LGR2, CRE-luciferase, bursicon-stimulated, 4 h | inhibition, % at 9.99 µM | 380,000 tested, 0.35% active;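 active = drop in luminescence signal, shown as inhibition above about 50% in the replicate tests, limit read from the data, passing the limit was not always enough; inconclusive = probably only some replicates passing the limit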;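 also: agonist challenge used bursicon conditioned medium at about half maximal strength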
Numbers stand for hits; . = inactive; ? = inconclusive; / = not tested or not shown. An excerpt weighted towards active compounds, which were near 2.6% of everything screened.

SMILES | TWEAK Fn14 block | LMP1 NFkB inh | TROY NFkB inh | EWS-Fli block | LGR2 inh
CN1C(=O)c2cc(NC(=O)c3cnccn3)ccc2OC[C@H]2O[C@H](CC(=O)N[C@@H]3CCN(Cc4ccccc4)C3)CC[C@@H]21 | / | / | / | . | .
COc1cccc(NC(=O)N[C@H]2CC[C@H](CC(=O)NCc3ccncn3)O[C@H]2CO)c1 | / | / | / | . | .
CCSc1nsc(NC(=O)Nc2cccc(F)c2)n1 | 55 | . | . | . | .
C[C@@H]1CN([C@@H](C)CO)C(=O)c2cccc(NS(C)(=O)=O)c2O[C@@H]1CN(C)C(=O)Nc1ccc(F)cc1 | / | / | / | . | .
CCOC(=O)C1=C(c2ccccc2)NC(SCC(=O)Nc2ccccc2C)=C(C#N)C1c1ccco1 (stereo not drawn) | 51 | . | . | / | /
CS(=O)(=O)c1sc(C#N)c2c1C(=O)CC(c1ccccc1)C2 (stereo not drawn) | 64.3 | . | 80.0 | . | 58.0
S=C(NCc1ccccn1)Nc1ccc(Cl)cc1 | 72 | . | / | / | /
Clc1cccc(Cc2c(-c3ccco3)nc3c4ccccc4ccn23)c1 | 69 | / | . | . | .
CCCN1C[C@@H](C)[C@H](OC)CN(C)C(=O)c2ccc(NC(=O)C3CC3)cc2OC[C@@H]1C | / | / | / | . | .
Cc1ccc([N+](=O)[O-])cc1NC(=O)c1ccc2c(c1)OCO2 | . | . | . | . | .
O=C(c1ccccc1)N1C[C@@H]2[C@H](c3ccccc31)[C@@H](CO)N2C(=O)c1ccccn1 | / | / | / | . | .
O=C1c2ccccc2C(=O)c2c(Nc3ccc(CCO)cc3)ccc(O)c21 | . | . | . | . | .
N#CCSc1n[nH]c2nc3c(c(=O)n12)C1(CCCCC1)Cc1ccccc1-3 | . | . | 50 | . | .
Cn1c2ccccc2c(=O)c2ccc(C#CC3(O)CCCCC3)cc21 | 96.6 | . | 90.8 | 57.4 | 100.2
CC(C)NC(=O)N(C)C[C@@H]1Oc2ccc(NS(=O)(=O)c3ccc(Cl)cc3)cc2C(=O)N([C@@H](C)CO)C[C@@H]1C | / | / | / | . | .
Cc1ccc(S(=O)(=O)/C(=C/Cl)NC(=O)c2ccccc2)cc1 | 76.8 | . | . | / | .
Cc1cccc(C(=O)NCC(=O)OCC(=O)c2cc(C)n(CC3CCCO3)c2C)c1 (stereo not drawn) | 59 | . | 80 | . | .
N#Cc1cccc(-c2ccc([C@@H]3[C@H]4CN(C(=O)Nc5cccc(F)c5)CCCCN4[C@H]3CO)cc2)c1 | / | / | / | . | .
Cc1cc(C)c(O)c(-c2cc(C(=O)Nc3ccc(S(=O)(=O)N4CCOCC4)cc3)[nH]n2)c1 | 63 | . | 70 | / | /
C[C@@H]1CCCCO[C@H](CN(C)Cc2ccc(Cl)c(Cl)c2)[C@H](C)CN([C@@H](C)CO)C(=O)c2cc(NC(=O)Cc3ccccc3)ccc2O1 | / | / | / | . | .
C[C@H](CO)N1C[C@H](C)[C@H](CN(C)S(C)(=O)=O)Oc2ncc(C#CC(C)(C)O)cc2C1=O | / | / | / | . | .
C[C@@H]1CCCCO[C@@H](CN(C)CC2CCCCC2)[C@H](C)CN([C@H](C)CO)C(=O)c2cc(NC(=O)Nc3cccc4ccccc34)ccc2O1 | / | / | / | 90.0 | .
Cn1cccc1C(=O)NC(=O)COC(=O)C12CC3CC(CC(O)(C3)C1)C2 | . | . | 79 | / | .
O=[N+]([O-])c1cc(C(F)(F)F)cc([N+](=O)[O-])c1NCCNC(=S)Nc1cccc(F)c1 | . | . | 68 | . | .
COc1ccc(C(=O)c2coc(-c3ccccc3C(=O)O)c2C(=O)O)cc1 | . | . | . | / | .
SMILES | TWEAK Fn14 block | LMP1 NFkB inh | TROY NFkB inh | EWS-Fli block | LGR2 inh
CC(=O)N1CCN(C(=O)CCc2nc3ccccc3c(=O)[nH]2)CC1 | . | . | . | . | .
Cc1ccc2nc(NC(=O)C3CCN(S(=O)(=O)c4cccs4)CC3)sc2c1 | 79.5 | . | . | / | .
O=C(CCn1cccn1)Nc1ccc2c(c1)OCCO2 | 78 | . | 62 | / | .
CCSc1n[nH]c2nc3c(c(=O)n12)C1(CCCCC1)Cc1ccccc1-3 | . | . | 52 | . | .
O=C(N[C@H]1CC[C@H](CCNC(=O)C2CCCC2)O[C@@H]1CO)c1ccncc1 | / | / | / | . | .
Cc1nn(-c2ccccc2)c(Cl)c1CN(C(=O)CCl)c1ccc(Cl)cc1 | . | . | . | / | .
CCc1ccc(Nc2n[n+](-c3ccccc3)c(-c3ccc(OCc4ccccc4)cc3)s2)cc1 | 83 | . | . | . | .
O=C(N/N=C/c1cc([N+](=O)[O-])ccc1Cl)c1cnccn1 | . | . | . | 57 | .
CCCc1ccc(OC(=O)c2cccs2)cc1 | . | . | . | / | .
Cc1ccc(/C=C/C(=O)Nn2cnnc2)cc1 | 57 | . | . | / | /
CCc1nc(N2[C@@H](C#N)[C@H](c3ccccc3-c3ccccc3F)[C@@H]2CO)sc1C | / | / | / | 58 | .
O=C(C[C@H]1C=C[C@@H](NC(=O)Nc2ccccc2F)[C@@H](CO)O1)NCc1ccccc1 | / | / | / | . | .
Cc1ccc(C(=O)OC(C)C(=O)NC2CCCCC2)cc1S(=O)(=O)N1CCCCC1 (stereo not drawn) | . | . | . | . | .
COc1cccc(-c2cc3onc(-c4ccccc4)c3c(=O)n2C)c1 | 70 | . | 61 | . | .
COc1ccc(-n2nnnc2S(=O)(=O)CC(=O)N2CCCCC2)cc1 | 96 | 61 | 57 | . | 99
O=C(O)Cc1ccc(NC(=O)c2ccc(NC(=O)c3ccco3)cc2)cc1 | . | . | . | / | /
O=C(Nc1ccc2c(c1)OCO2)c1ccc(Cl)cc1Cl | . | . | . | / | .
CC(C)=CCc1c(O)cc2oc3c(CC=C(C)C)c(O)c(O)c(CC=C(C)C)c3c(=O)c2c1O | 82 | . | 58 | . | /
O=C1C=CCCN1C(=O)/C=C/c1cccc(Br)c1 | / | / | / | 64 | /
CCCN(C)C[C@H]1Oc2cc(-c3ccccc3C)ccc2S(=O)(=O)N([C@H](C)CO)C[C@H]1C | / | / | / | . | .
CCCN1C[C@@H](C)[C@@H](OC)CN(C)C(=O)c2ccc(NS(C)(=O)=O)cc2OC[C@H]1C | / | / | / | . | .
CC1C2CC(C/C2=N/NC(=O)c2cccs2)C1(C)C (stereo not drawn) | . | . | . | . | .
C[C@@H]1CN([C@H](C)CO)C(=O)c2cc(C#CC3CCCCC3)cnc2O[C@@H]1CN(C)C(=O)C1CCCCC1 | / | / | / | . | .
O=c1c2ccccc2cnn1-c1ccc2ccccc2c1 | 55 | . | . | / | .
CO[C@H]1CC[C@H]2CCN(C)C(=O)C[C@@H](c3ccccc3)CN(C)C(=O)c3cc(C#N)ccc3OC[C@@H]1O2 | / | / | / | . | .
SMILES | TWEAK Fn14 block | LMP1 NFkB inh | TROY NFkB inh | EWS-Fli block | LGR2 inh
O=C(c1ccncc1)N1CCN(c2cc(-c3ccccc3)nc3cc(-c4cccc(Cl)c4)nn23)CC1 | 70 | . | . | . | .
C=C(c1ccc(O)cc1)c1ccc(O)cc1 | . | . | 51.5 | / | /
O=C(NCC1CC1)[C@H]1[C@H](CO)[C@H]2Cn3c(ccc(-c4cccnc4)c3=O)[C@@H]1N2C(=O)C1CC1 | / | / | / | . | .
O=C(N/N=C\c1ccc2c(c1)OCO2)c1cncc(Br)c1 | 58 | . | . | . | .
O=C(Nc1ccc(F)cc1)N1CC(=O)N2[C@@H](CO)[C@@H](c3ccc(Br)cc3)[C@@H]2C1 | / | / | / | . | .
NNC(=O)CCN1CCCCC1 | 86 | . | 70 | . | .
